High-throughput results as filed in PubChem BioAssay.
Rows were chosen to be rich in hits. Some 1.8% of all compounds tested hit in one or more screens of this group.
VDR inhibitor = blocks the human vitamin D receptor; Potency, µM, actives largely listed as inhibitors; VDR-SRC2-3 peptide fluorescence polarization, 2 h; AID 504847; actives 0.93% (n = 400,000); P11473
Target sequence (P11473 whole entry, looked up): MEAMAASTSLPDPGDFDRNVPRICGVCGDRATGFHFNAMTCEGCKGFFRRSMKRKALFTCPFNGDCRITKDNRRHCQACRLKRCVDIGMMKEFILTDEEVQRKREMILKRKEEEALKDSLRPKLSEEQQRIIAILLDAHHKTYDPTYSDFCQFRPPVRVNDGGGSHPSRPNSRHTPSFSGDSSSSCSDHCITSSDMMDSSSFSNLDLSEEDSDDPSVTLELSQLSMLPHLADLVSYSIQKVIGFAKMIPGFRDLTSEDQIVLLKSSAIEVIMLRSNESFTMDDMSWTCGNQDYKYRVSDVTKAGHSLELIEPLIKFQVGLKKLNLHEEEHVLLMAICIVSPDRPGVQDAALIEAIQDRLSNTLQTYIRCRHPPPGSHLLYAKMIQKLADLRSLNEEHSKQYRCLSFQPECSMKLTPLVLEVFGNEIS
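The screen uses fluorescence polarization to detect compounds that interfere with recruitment of the SRC2-3 coactivator peptide to VDR; plates are read after 2 h at room temperature.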
GCN5L2 inh = GCN5L2 (KAT2A) acetyltransferase inhibition; actives 0.21% (n = 390,000); GCN5L2 HAT assay, ThioGlo1 CoA-SH fluorescence; Potency, µM (titrated, usually from 58.9 µM), actives largely listed as inhibitors
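Free CoA generated was detected with ThioGlo1 (50uM) fluorescence at Ex340nm/Em540nm, read immediately and after 20 min at room temperature. Enzyme, 20 nM in HEPES pH 7.5 buffer, saw compounds 15 min before adding 75uM H3(1-25) peptide and 70uM acetyl-CoA.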
TrxR1 substrate = is turned over as a substrate by rat TrxR1. purified TrxR1 substrate turnover, NADPH consumption readout. Potency, µM (series often up to 114 µM). actives 0.01% (n = 390,000). AID 588456; note: nearly all actives have a fitted effect of over 50% in size
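Rat TrxR1, dispensed at 90 nM, was prereduced with 400 uM NADPH (final) for 5 min at ~22 deg C, then incubated with compound 15 min before 400 uM selenite. A first-read NADPH fluorescence drop versus no-compound background flagged substrates.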
TrxR1 inh = blocks rat thioredoxin reductase 1 | O89049 | recombinant rTrxR1, NADPH fluorescence consumption, selenite substrate | Potency, µM (series often up to 114 µM), usual class: inhibitors | actives 1% (n = 390,000) | AID 588453; note: nearly all actives have a fitted effect of over 65% in size
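Rat TrxR1 (90 nM in the dispensed reagent) was pre-reduced with 400 uM NADPH for 5 min at room temperature, then incubated with compound for 15 min. After 400 uM selenite was added, NADPH fluorescence (Ex 340/Em 450 nm) was followed for 8 min.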
Each line names hits and unclear results; the compound was inactive in the other large screens. Calls come from the whole dose curve; as a rule, active = well fitted curve in the direction sought with a large enough effect; inconclusive = small, poorly fitted or top-dose-only effect, or another doubt; inactive = no such curve, though single readings can be large; an effect the other way counts as inactive or inconclusive.

O=C(NC(=S)Nc1cccc2cc(O)ccc12)c1ccco1	TrxR1 inh 79µM
CCCc1cc(OC)c2c(c1)OCO2	VDR inhibitor inconclusive (no result: TrxR1 substrate, TrxR1 inh)
N#Cc1ccsc1NC(=O)CCS(=O)(=O)c1ccccc1	TrxR1 inh 3.2µM
CCCOc1ccc(/C=C/c2[nH]c(=O)[nH]c(=O)c2[N+](=O)[O-])cc1OCC	none
COc1cc2oc(=O)c3c4c(cc5ccc(c1CCN(C)C)c2c53)OCO4	VDR inhibitor 40µM (no result: GCN5L2 inh, TrxR1 substrate, TrxR1 inh)
O=C1/C(=C/C=C/c2ccco2)SC(=S)N1NS(=O)(=O)c1ccccc1	GCN5L2 inh 20µM, TrxR1 inh 44.7µM
Cc1ccc(-n2ncc3c(Nc4ccc(Oc5ccccc5)cc4)ncnc32)c(C)c1	none
Cc1nn(-c2ccccn2)c2c1C(=O)C(Br)CC2 (configuration not stated)	VDR inhibitor 18µM, TrxR1 inh 13µM
CNc1nc(N2CCCN(C)CC2)nc2cc(OC)c(OC)cc12	none (no result: VDR inhibitor, GCN5L2 inh)
CCc1c(C(=O)NCCc2ccc(N3CCCCC3)cc2)[nH]c2ccc(Cl)cc12	none
O=C(N/N=C\c1ccc(Cl)s1)c1ccc(Cn2cccn2)o1	VDR inhibitor 71µM
CN(C)[C@@H]1C(=O)C(C(=O)NCN2CCCC2)=C(O)[C@@]2(O)C(=O)C3=C(O)c4c(O)cccc4[C@@](C)(O)C3CC12 (some centres not stated)	GCN5L2 inh 6.31µM (no result: VDR inhibitor, TrxR1 substrate, TrxR1 inh)
NSc1nc(N)c2nc(-c3ccccc3)c(-c3ccccc3)nc2n1	VDR inhibitor 8.9µM
CSC1=C(C#N)C(c2ccccc2Cl)C2=C(N1)c1ccccc1C2=O (configuration not stated)	VDR inhibitor inconclusive, TrxR1 inh 50µM
CC1(C)CC(=O)C2=C(C1)OC(N)=C(C#N)[C@@H]2c1ccccc1[N+](=O)[O-]	TrxR1 inh 20µM
C=C1NN(C)C(=O)N1c1ccc(OC)cc1	none (no result: VDR inhibitor, GCN5L2 inh)
O=Nc1c(O)ccc2cc(S(=O)(=O)O)ccc12	VDR inhibitor 79µM, TrxR1 inh inconclusive (no result: GCN5L2 inh)
COc1cc(N(C)C)cc(CN(C)CCc2ccc([N+](=O)[O-])cc2)c1O	VDR inhibitor 2.5µM, GCN5L2 inh inconclusive (no result: TrxR1 substrate, TrxR1 inh)
CCCC(=O)Nc1ccc(OC[C@@H](O)CNC(C)C)c(C(C)=O)c1	none (no result: TrxR1 substrate, TrxR1 inh)
Brc1ccc(C2Nc3cccc4cccc(c34)N2)cc1	TrxR1 inh inconclusive (no result: GCN5L2 inh)
Cc1nc2c3ccccc3n(Cc3ccccc3F)c2s1	VDR inhibitor 45µM
O=C1CCCC2=C1C1O[C@](CCCCN3C(=O)c4ccccc4C3=O)(Cc3c1ccc1ccccc31)O2	none (no result: VDR inhibitor, TrxR1 substrate, TrxR1 inh)
CN(C)c1oc(-c2ccc(Cl)cc2)nc1S(=O)(=O)c1ccccc1	VDR inhibitor inconclusive, TrxR1 inh 35µM
CCOC(=O)c1ccc(N2C(=O)C3C(C2=O)C(C(=O)c2ccc(Cl)cc2)N2CCCC32)cc1 (configuration not stated)	GCN5L2 inh inconclusive, TrxR1 inh 3.5µM
O=C1/C(=C/c2ccccc2[N+](=O)[O-])COc2ccccc21	VDR inhibitor 22µM, TrxR1 inh inconclusive
CCCCNc1sc(S(=O)(=O)CC)nc1S(=O)(=O)c1ccc(C)cc1	none
C[Se]CC[C@H](N)C(=O)O	none (no result: TrxR1 substrate, TrxR1 inh)
CNc1ccc(C=C2C=CC=C2)cc1	TrxR1 inh inconclusive (no result: VDR inhibitor, GCN5L2 inh)
CN=C(NC#N)NCCSCc1csc(N=C(N)N)n1	none (no result: TrxR1 substrate, TrxR1 inh)
O=C(C[n+]1ccnc2ccccc21)c1ccc(Br)cc1	none (no result: VDR inhibitor, GCN5L2 inh)
C=CC(C1=CC(=O)C(OC)=CC1=O)c1ccc(O)cc1 (configuration not stated)	none (no result: TrxR1 substrate, TrxR1 inh)
Cc1[nH]c(/C=C2/C(=O)Nc3ccc(S(=O)(=O)Cc4c(Cl)cccc4Cl)cc32)c(C)c1C(=O)N1CCCC1CN1CCCC1 (configuration not stated)	GCN5L2 inh inconclusive (no result: TrxR1 substrate, TrxR1 inh)
Cc1ccc(C(=O)Oc2oc(-c3ccccc3)nc2C=Nc2ccc(N(C)C)cc2)cc1	TrxR1 inh inconclusive
CC(=O)Nc1ccc(NC(=S)NC(=O)C2CC2)cc1	GCN5L2 inh inconclusive
O=C(CCn1nc(-c2ccccc2)c2ccccc2c1=O)Nc1ccccc1	none
Cc1ccc(OCC(=O)N/N=C/c2ccco2)cc1	none
O=C1C(NS(=O)(=O)c2cccs2)=C(N2CCOCC2)C(=O)c2ccccc21	none
O=C(OCn1ncc(Br)c(Br)c1=O)c1ccc(F)cc1	VDR inhibitor 25µM, TrxR1 inh 1.8µM
Cc1ccc2cc(C3C(C#N)=C(N)Oc4c3ccc3cccnc43)c(=O)[nH]c2c1 (configuration not stated)	TrxR1 inh 13µM
Cc1ccc(NC(=S)NC(=O)C2CCC2)cc1C	TrxR1 inh 50µM
O=C(Nc1cccc(F)c1)C1CCN(S(=O)(=O)c2ccc3[nH]c4c(c3c2)CCCCC4)CC1	none
O=C(OCn1ncc(Br)c(Br)c1=O)c1ccccc1Cl	VDR inhibitor 22µM, TrxR1 inh inconclusive
Cc1cc(C2C(C#N)=C(N)SC(N)=C2C#N)c(C)s1	VDR inhibitor inconclusive, TrxR1 inh 32µM
O=C(O)CN1C(=O)/C(=C\c2cccc(OCc3ccc(Cl)cc3)c2)SC1=S	VDR inhibitor 50µM
COc1ccc(Cl)cc1N(C)c1nc(N2CCN(S(=O)(=O)c3ccc(C)cc3)CC2)c2ccccc2n1	none (no result: VDR inhibitor, GCN5L2 inh)
CCOC(=O)c1sc(N2C(=O)c3oc4ccc(F)cc4c(=O)c3C2c2ccc(C)cc2)nc1C (configuration not stated)	none (no result: VDR inhibitor, GCN5L2 inh)
CCCc1c(OCC(O)COc2ccc3c(=O)cc(C(=O)O)oc3c2CCC)ccc(C(C)=O)c1O (configuration not stated)	VDR inhibitor 45µM, GCN5L2 inh inconclusive (no result: TrxR1 substrate, TrxR1 inh)
Cc1ccc(NNS(=O)(=O)c2ccc(C)cc2)cc1	VDR inhibitor inconclusive, GCN5L2 inh 35µM
N#CC(C#N)=C1c2cc(S(=O)(=O)NCCO)ccc2-c2ccc(S(=O)(=O)NCCO)cc21	VDR inhibitor inconclusive, TrxR1 inh 3.5µM
Cc1ccc(-c2nn(-c3ccccc3)cc2C2SCC(=O)N2Cc2ccccc2)o1 (configuration not stated)	TrxR1 inh 56µM
Cc1cc(OCC(=O)Nn2cnnc2)c(C)cc1Br	TrxR1 inh 14µM
CC1(COc2ccc(C[C@H]3SC(=O)NC3=O)cc2)CCCCC1	GCN5L2 inh 35µM (no result: TrxR1 substrate, TrxR1 inh)
Cc1cc(S(=O)(=O)NCC(c2ccco2)S(=O)(=O)c2cccs2)ccc1F (configuration not stated)	TrxR1 inh 0.35µM
CCC(=O)Nc1ccc(C=C(C(C)=O)C(C)=O)cc1	VDR inhibitor 79µM, TrxR1 inh inconclusive
Cc1ccc2c(C(=O)CNc3nc(C)c(C)s3)c(C)[nH]c2c1	none (no result: VDR inhibitor, GCN5L2 inh)
O=c1ccc2ccc(O[C@@H]3O[C@H](CO)[C@@H](O)[C@H](O)[C@H]3O)c(O)c2o1	VDR inhibitor inconclusive
C=CCn1c(N)c(C(=O)Nc2ccc(C)cc2)sc1=S	none
C=CCn1c(SCC(=O)NC2CCCC2)nc2scc(-c3ccco3)c2c1=O	TrxR1 inh 35µM
Cc1c(C)c2c(c(C)c1O)CCC(C)(COc1ccc(CC3SC(=O)NC3=O)cc1)O2 (configuration not stated)	GCN5L2 inh inconclusive (no result: TrxR1 substrate, TrxR1 inh)
COc1cccc(-c2nc(CS(=O)CC(=O)NCCCOC(C)C)c(C)o2)c1 (configuration not stated)	none
Nc1nnc(SC2CC(=O)N(c3ccccc3)C2=O)s1 (configuration not stated)	TrxR1 inh 28µM
CCc1nnc(NS(=O)(=O)c2ccc(NC(=S)NC(=O)c3ccc(F)cc3)cc2)s1	VDR inhibitor inconclusive, TrxR1 inh 17.8µM
